# Measured values from the supplement of paper PMC12645437, “Orthogonal IMiD-Degron Pairs Induce Selective Protein Degradation in Cells” (ACS Chemical Biology, 2025).
# Over roughly 8,300 sequences, “log2 fold change of degron read counts, EGFP-low vs EGFP+ sorted cells (limma voom), compound-induced degradation” has its median near -1.1; the highest 2% begin near 3.2. What follows is part of a selection rich in the highest values, with near analogues and random picks from the rest.
# T1: CRBN, Q96SW2
# T1 chain: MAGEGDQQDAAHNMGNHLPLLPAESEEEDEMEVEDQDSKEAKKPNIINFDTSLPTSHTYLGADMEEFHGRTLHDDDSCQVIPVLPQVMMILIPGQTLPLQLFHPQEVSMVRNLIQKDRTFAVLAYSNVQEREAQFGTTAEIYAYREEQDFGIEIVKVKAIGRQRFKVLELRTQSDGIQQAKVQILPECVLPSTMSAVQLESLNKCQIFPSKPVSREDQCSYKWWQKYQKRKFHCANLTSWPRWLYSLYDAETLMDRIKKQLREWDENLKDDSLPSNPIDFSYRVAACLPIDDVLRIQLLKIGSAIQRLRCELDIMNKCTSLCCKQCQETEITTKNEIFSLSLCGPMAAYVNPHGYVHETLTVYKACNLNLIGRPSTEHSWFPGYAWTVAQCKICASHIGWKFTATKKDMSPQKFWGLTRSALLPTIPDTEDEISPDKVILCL
# B1: 46F_47S_49N_50I_52G_53A_54T_55F_67L_, Q9UKT9 (peptide)
# chain: FSCNICGATFTQKGNLLRHIKL
# B2: 46F_47R_49S_50V_52G_53H_54P_55F_67L_, Q9UKT9 (peptide)
# chain: FRCSVCGHPFTQKGNLLRHIKL
# B3: 46L_47D_49N_50Q_52G_53F_54V_55C_67L_, Q9UKT9 (peptide)
# chain: LDCNQCGFVCTQKGNLLRHIKL
# B4: 46F_47D_49N_50V_52G_53A_54S_55F_67L_, Q9UKT9 (peptide)
# chain: FDCNVCGASFTQKGNLLRHIKL
# B5: 46F_47D_49E_50I_52G_53R_54T_55F_67L_, Q9UKT9 (peptide)
# chain: FDCEICGRTFTQKGNLLRHIKL
# B6: 46F_47R_49E_50I_52G_53R_54S_55F_67L_, Q9UKT9 (peptide)
# chain: FRCEICGRSFTQKGNLLRHIKL
# B7: 46F_47E_49N_50I_52G_53A_54I_55F_67L_, Q9UKT9 (peptide)
# chain: FECNICGAIFTQKGNLLRHIKL
# B8: 46F_47L_49P_50V_52G_53A_54S_55F_67L_, Q9UKT9 (peptide)
# chain: FLCPVCGASFTQKGNLLRHIKL
# B9: 46F_47E_49D_50V_52G_53A_54S_55F_67L_, Q9UKT9 (peptide)
# chain: FECDVCGASFTQKGNLLRHIKL
# B10: 46F_47H_49P_50V_52G_53A_54S_55F_67L_, Q9UKT9 (peptide)
# chain: FHCPVCGASFTQKGNLLRHIKL
# B11: 46F_47I_49P_50V_52G_53A_54S_55F_67L_, Q9UKT9 (peptide)
# chain: FICPVCGASFTQKGNLLRHIKL
# B12: 46F_47Y_49P_50V_52G_53A_54S_55F_67L_, Q9UKT9 (peptide)
# chain: FYCPVCGASFTQKGNLLRHIKL
# B13: 46F_47V_49D_50V_52G_53A_54S_55F_67L_, Q9UKT9 (peptide)
# chain: FVCDVCGASFTQKGNLLRHIKL
# B14: 46F_47C_49P_50V_52G_53A_54S_55F_67L_, Q9UKT9 (peptide)
# chain: FCCPVCGASFTQKGNLLRHIKL
# B15: 46F_47W_49P_50V_52G_53A_54S_55F_67L_, Q9UKT9 (peptide)
# chain: FWCPVCGASFTQKGNLLRHIKL
# Biological target: T1, CRBN, Q96SW2
# Assay: log2 fold change of degron read counts, EGFP-low vs EGFP+ sorted cells (limma voom), compound-induced degradation; higher = more compound-induced degradation of the degron-EGFP fusion; degrons are variants of IKZF1/3 zinc finger 2; compound dose not given here
# Settings: Jurkat, 18 h
# Description: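 Pooled library of 8380 IKZF3 ZF2 degron mutants (positions 146-167 varied within the IKZF3 130-189 degron; only the varied core is printed, flanks not printed) fused to EGFP with IRES-mCherry, lentivirally expressed in Jurkat cells. mCherry+ cells were treated with one IMiD compound for 18 h (dose not stated) and FACS-sorted into EGFP-low and EGFP+ populations. Degron sequences were counted by NGS, and log2FC (EGFP-low vs EGFP+) was estimated by limma voom over 3 biological replicates.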
# [1] = compound: compound 19 (5-tert-butyl-thalidomide)
# [2] = compound: compound 22 (5-morpholino-thalidomide)
# [3] = compound: compound 33 (diphenyl IMiD analogue)
# 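Also: pooled lentiviral library of zinc finger degron-EGFP fusions in mCherry-positive Jurkat cells, FACS-sorted after compound exposure, with degron abundance counted by next-generation sequencing.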
Sequence,log2 fold change of degron read counts [1],log2 fold change of degron read counts [2],log2 fold change of degron read counts [3],log2 fold change of degron read counts (compound: thalidomide)
B1,0.862,1.72,1.81,0.773
B2,-1.61,0.0411,-0.252,-0.256
B3,-1.84,-2.2,-2.2,-1.82
B4,-0.855,-1.38,-1.21,-0.475
B5,-2.33,-3.04,-1.56,-1.64
B6,-2.18,-2.81,-0.226,-0.504
B7,-2.22,-1.59,0.523,1.84
B8,0.819,-0.0304,1.62,1.37
B9,-0.176,-2.77,-0.519,-0.688
B10,2.48,2.53,2.04,0.495
B11,-0.331,2.74,2.17,2.62
B12,3.09,3.3,2.34,1.12
B13,-1.45,1.32,0.282,0.656
B14,3.07,2.44,2.49,2.37
B15,3.31,3.48,2.42,1.35
